In the library only some 4.3% were active in any assay of this set; here they are far more common.
SW480 rereplic – A quantitative high throughput screen for small molecules that induce DNA re-replication in SW480 colon adenocarcinoma cells | SW480 DNA re-replication, Hoechst DNA content imaging, 48 h | Potency, µM (top dose mostly 46.1 µM), inactives show at the highest dose re-replication activation, actives largely listed as activators | 340,000 tested, 1.8% active; further: potency means the concentration at half of the fitted maximal effect; % of control where 0% means no effect; nearly all actives have a fitted effect of over 55% in size
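SW480 cells exposed to compounds for 48 hr at 37 C, 5% CO2, then Hoechst-stained 40 min. Nuclear DNA content imaged by fluorescence scanning (405 nm excitation, 500-530 nm emission); re-replication scored as increased high-intensity nuclei.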
Giardia kill – Small Molecules that selectively kill Giardia lamblia: qHTS. activity change, % at 7.66 µM, hits read low. Giardia lamblia trophozoite viability. 340,000 tested, 0.15% active; in the data active means activity change below about -80%; inconclusive means between about -30% and that limit;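 further: parasites exposed to compound for two days anaerobically before the ATP read; on the % scale 0 is the no-effect control and ±100 the full control effect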
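Trophozoites 100 cells/well + cpd; 48 hrs, 37 deg C, anaerobic. ATPLite 1-Step added, 15-30 min RT, luminescence read (ATP-based viability).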
uPA surface inh – qHTS for Inhibitors of Cell Surface uPA Generation | cell surface uPA generation assay, qHTS | Potency, µM (top dose mostly 38.3 µM), for the others: at the top dose activity change, negative = inhibition, hits mostly inhibitors | 330,000 tested, 0.31% active | AID 540303, 2011; active means well fitted inhibition curve with a large enough effect; inconclusive means small, poorly fitted or top-dose-only effect; inactive means no such curve, though single readings can be large or run the other way; tested in mouse RAW 264.7 cells; further: potency means the concentration at half of the fitted maximal effect; on the % scale 0 is the no-effect control and ±100 the full control effect; nearly all actives have a fitted effect of over 55% in size
MCF10A rereplic – A quantitative high throughput screen for small molecules that induce DNA re-replication in MCF 10a normal breast cells; MCF 10A DNA re-replication, Hoechst nuclear intensity, 48 h; Potency, µM (series often up to 46.1 µM), for inactives: top-dose activity, positive = re-replication, actives largely listed as activators; 350,000 tested, 2.9% active; AID 624296, 2012; further: potency means the concentration at half of the fitted maximal effect; % of control where 0% means no effect; nearly all actives have a fitted effect of over 50% in size
* marks the source's active call; other numbers are inactive results; ? = inconclusive; / = not tested or not shown; [ ] = dose if it differs, or a comment. Unless noted, the call rests on the fitted dose curve; in most records, active means well fitted activation curve with a large enough effect; inconclusive means small, poorly fitted or top-dose-only effect; inactive means no such curve, though single readings can be large or run the other way.

SMILES	SW480 rereplic	Giardia kill	uPA surface inh	MCF10A rereplic
C=CC(=O)N1c2ccccc2Sc2ccc(NC(=O)OCC)cc21	?	34	-11%	6.5µM*
O=c1c(Cl)c(Cl)cnn1Cc1nnc(-c2ccccc2Br)o1	4.6µM*	3	-12%	3.3µM*
Cc1ccc2nc(CSc3nc(C)ccc3C#N)[nH]c2c1	?	-88*	/	?
COc1ccccc1NC(=O)c1ccc(Cl)c(S(=O)(=O)NCc2ccco2)c1	-8%	15	-14%	5%
O=C(c1ccccc1)c1ccccc1N1C(=O)C=CC1=O	?	0	-5%	5.2µM*
C=Cc1ccc(Cn2nc(-c3ccc(C)cc3)ccc2=O)cc1	16µM*	-1	2%	?
COc1ccc(CN(C(=O)CN2C(=O)c3ccccc3S2(=O)=O)C(C(=O)NCC2CCCO2)c2ccco2)cc1 (configuration not stated)	-8%	-1	1%	10%
CC(C)Nc1nc(-c2cccnc2)nc(-c2ccc(Cl)cc2)c1C#N	21%	-2	3%	23µM*
Cc1cccc(NC(=O)CNc2cc(C)ccc2C)c1	7%	-5	4%	-2%
O=[N+]([O-])c1nn(-c2ccccc2)[n+]([O-])c1N1CCN(c2ccccc2F)CC1	6%	-89*	3%	6%
Cc1ccc(S(=O)(=O)Nc2cccc3c2O[C@H](CN(C)Cc2ccccc2)[C@@H](C)CN([C@H](C)CO)C3=O)cc1	-2%	-4	2%	6%
O=C(/C(=C\c1ccccc1)c1nc2ccccc2[nH]1)c1ccc(Cl)cc1	?	-6	-16%	4.1µM*
CCC(=O)Nc1ccc(N2CCCCC2)cc1	-3%	11	-8%	6%
O=C(COC(=O)c1cc(-c2ccccc2)nc2ccccc12)Nc1ccc2c(c1)OCO2	11%	-4	4%	5.2µM*
COc1ccccc1OCC(=O)N(Cc1nc(-c2ccccc2)no1)C(C)C	?	25	-9%	2%
Clc1cccc(Cl)c1C1Nc2cccc3cccc(c23)N1	?	43	-4%	18µM*
Cc1ccc2[nH]c(C(F)(F)F)cc(=O)c2c1	?	-16	-8%	-13%
Cc1ccc(NC(=O)CSc2nc3c(cc2C#N)C(=O)CCC3)cc1S(=O)(=O)N(C)C	15%	-20	-8%	?
COc1cc2c(ccc3cc(OC)c(OC)c(O)c32)cc1O	?	-5	10µM*	?
CC(C)(C)c1cnnn1-c1ccc(C=O)cc1	-1%	11	/	0%
O=C1NC(=O)C2C3C=CC(C3)C12 (configuration not stated)	-7%	/	/	2%
N=c1c(C(=O)NCc2ccco2)cc2c(=O)n3ccccc3nc2n1Cc1ccc(Cl)cc1	9.2µM*	17	5%	2.3µM*
CC1=NN(C(=O)c2cc(C)nn2C)C(O)(C(F)(F)F)C1 (configuration not stated)	0.52µM*	-21	-2%	3%
Cc1c(C)n(Cc2ccccc2)c2ccc(C(=O)NCCN3CCOCC3)cc12	17%	7	9%	11%
COc1cc(/C=C/[N+](=O)[O-])ccc1OCc1cccc(C(=O)O)c1	?	2	4%	10µM*
SMILES	SW480 rereplic	Giardia kill	uPA surface inh	MCF10A rereplic
COCc1cc(C)nc(SCC(=O)Nc2nc(C)cs2)c1C#N	?	-17	-9%	16µM*
CCNc1ccc(Br)cc(C(=O)/C=C/c2ccc3c(c2)OCO3)c1=O	?	4	2%	18µM*
CCN(CC)S(=O)(=O)c1ccc(N2CCOCC2)c(NC(=O)CC23CC4CC(CC(Br)(C4)C2)C3)c1	1%	-14	-19%	-10%
COc1ccc(C2c3cc4c(cc3OC(N3CCOCC3)C2C)OCO4)c(OC)c1 (configuration not stated)	?	-2	-9%	2.9µM*
NC(=O)C1CCN(C(=O)CCC(=O)c2cccs2)CC1	-8%	-13	3%	-17%
Cc1cc(C)c2c(N)c(C(=O)NN)sc2n1	?	10	3%	?
Cc1ccc(C(=O)N2CC(=O)Nc3ccc(F)cc3C2c2ccccc2)cc1 (configuration not stated)	0%	18	6%	12%
